VDR inh: vitamin D3 receptor (human) inhibition; AID 504847; VDR-SRC2-3 peptide fluorescence polarization, 2 h; 400,000 tested, 0.93% active; Potency, µM, for inactives: max response, negative = inhibition, most hits filed as inhibitors; further: potency means the concentration at half of the fitted maximal effect
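FP read-out; VDR + SRC2-3 coactivator peptide; 23 nl compound by pintool; 2 h RT incubation; reagents held at 4 deg C, protected from light.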
PI4K2A inh: PI4K2A (human) kinase inhibition. Q9BTU6. purified PI4K2A, ADP-Glo luminescence, 1 h; active compounds read low. activity change, negative = inhibition, % at 76.9 µM. 420,000 tested, 0.13% active. AID 1346378; in the data active means activity change below about -50%; inconclusive means mostly about -30% to -49%;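 further: -100% = wells without enzyme as full effect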
Target sequence (Q9BTU6 whole entry, looked up): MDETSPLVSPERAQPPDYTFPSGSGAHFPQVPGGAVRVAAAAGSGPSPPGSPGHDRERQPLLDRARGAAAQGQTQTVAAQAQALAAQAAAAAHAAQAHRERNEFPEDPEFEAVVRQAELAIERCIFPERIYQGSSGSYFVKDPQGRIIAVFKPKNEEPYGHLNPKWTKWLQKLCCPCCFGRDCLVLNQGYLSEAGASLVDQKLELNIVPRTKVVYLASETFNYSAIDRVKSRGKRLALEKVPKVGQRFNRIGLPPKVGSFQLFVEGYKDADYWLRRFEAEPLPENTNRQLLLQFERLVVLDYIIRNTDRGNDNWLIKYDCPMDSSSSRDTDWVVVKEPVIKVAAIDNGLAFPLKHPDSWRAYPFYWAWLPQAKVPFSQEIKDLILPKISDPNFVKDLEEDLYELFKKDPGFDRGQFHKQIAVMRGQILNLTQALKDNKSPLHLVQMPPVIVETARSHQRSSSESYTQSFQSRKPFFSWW
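In this quantitative HTS, ADP production by PI4K2A was quantified luminescently after 1 h at ambient temperature; 100 microM adenosine served as plate-quality control.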
GLS inh: blocks human kidney-isoform glutaminase activity; O94925; 410,000 tested, 0.21% active; Potency, µM (titrated, usually from 45.5 µM), inactives show at the top dose activity change, negative = inhibition, hits mostly inhibitors; GLS enzymatic activity, qHTS titration; further: potency means the concentration at half of the fitted maximal effect
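Human kidney-isoform GLS in 45 mM KH2PO4 pH 8.2, 0.02% Tween-20, with compound, started with 1mM L-Glutamine (added stock). Glutamate oxidase/HRP/Amplex red coupled fluorescence read at start and after 30 min at RT.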
PLK1 PBD block: PLK1 (human) polo-box domain binding inhibition. Potency, µM, without a hit: max response, negative = inhibition, usual class: inhibitors. AID 720504. Plk1 PBD binding of FITC phosphopeptide, fluorescence polarization. P53350. 360,000 tested, 2.8% active; further: potency means the concentration at half of the fitted maximal effect; series mostly up to about 57 µM; nearly all actives have a fitted effect of over 65% in size
KAT2A inh: inhibitors of human GCN5L2 histone acetyltransferase. GCN5L2 HAT assay, ThioGlo1 CoA-SH fluorescence. Potency, µM (top dose mostly 58.9 µM), for inactives: top-dose activity change, negative = inhibition, usual class: inhibitors. 390,000 tested, 0.21% active. Q92830; further: potency means the concentration at half of the fitted maximal effect
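Compounds, pin-transferred from DMSO stocks, meet 20nM GCN5L2 for 15 min before the reaction begins with H3(1-25) peptide (75uM) and acetyl-CoA (70uM). Thiol-reactive ThioGlo1 reports CoA release over 20 min at room temperature.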
Active calls of the source: *; ? = inconclusive; / = no result shown. An excerpt weighted towards active compounds, which were near 3.1% of everything screened. Unless noted, the call rests on the fitted dose curve; in most records, active means well fitted curve in the direction sought with a large enough effect; inconclusive means small, poorly fitted or top-dose-only effect, or another doubt; inactive means no such curve, though single readings can be large; an effect the other way counts as inactive or inconclusive. Unless noted, on the % scale 0 is the no-effect control and ±100 the full control effect.

SMILES	VDR inh	PI4K2A inh	GLS inh	PLK1 PBD block	KAT2A inh
CS(=O)(=O)Nc1cccc(-c2nc(NCc3cccnc3)c3ccccc3n2)c1	-3%	/	/	/	-3%
CCc1ccccc1NC(=O)CC(C)n1nc(C)cc1C (centres undefined)	2%	-1	-2%	/	-7%
CCCC(=O)Nc1ccccc1NC(=O)c1ccc(OCC)cc1	6%	0	-13%	-7%	-5%
CCCc1nc2sc3c(c2c(=O)[nH]1)CCCC3	79µM*	3	?	27µM*	-1%
COc1ccc(C(=O)/C=C/c2ccccc2)cc1	25µM*	/	/	/	-14%
Cc1cc(-c2ccccc2)nc(N(C)NC(=O)C2CC2)c1S(C)(=O)=O	9%	-2	8%	-4%	0%
NC(=S)N=Nc1c(O)[nH]c2ccc(F)cc12	1%	-5	-5%	0%	-4%
COCCNC(=O)c1sc2ncn(CC(=O)N3CCCCC3)c(=O)c2c1C	-23%	-5	?	3.4µM*	-2%
COc1cc2c(c(OC)c1OC)-c1c(cc3c(c1OC)OCO3)CC(C)C(C)(O)C2 (centres undefined)	/	/	-6%	/	/
CC(=O)Nc1ccc(S(=O)(=O)NNC(=O)COc2ccc(C(C)(C)C)cc2)cc1	-8%	2	20%	27µM*	-1%
CCOc1ccc(N2CC(C(=O)NCc3cccc(C)c3)CC2=O)cc1 (centres undefined)	-26%	-6	38%	6µM*	?
CCCCCOc1ccc(CN2CCOCC2)cc1Cl	-13%	-4	7%	-8%	-21%
O=C(O)c1cccc(CSc2nc(-c3ccc(Cl)cc3)cc(C(F)(F)F)n2)c1	?	-2	3%	27µM*	-25%
Cc1cc(C)c(S(=O)(=O)NCC2CCC(C(=O)NCCCN3CCC(C)CC3)CC2)c(C)c1 (centres undefined)	?	-6	-2%	24µM*	2%
COCCNC(=S)Nc1ccc(N2CCOCC2)c(S(=O)(=O)Nc2ccccc2OC)c1	?	3	-2%	21µM*	-10%
COC(=O)[C@]12C[C@H](CC(=O)NCc3cccs3)C(=O)N(Cc3ccco3)C1=C[C@H](COCc1ccccc1)O[C@@H]2C	/	-2	/	/	/
Cc1csc(NC(=O)CSc2nc3[nH]c(=O)cc(O)c3s2)n1	-3%	-10	14%	-7%	/
O=C(CN1C(=O)COc2ccccc21)NCCCN1CCOCC1	1%	3	2%	-12%	2%
COc1cc(C=NNC(=O)c2ccccc2-n2cccc2)ccc1O	-9%	0	13µM*	-9%	-11%
CCC1CCCCN1CC(=O)N1CCCc2c1c(=O)oc1ccc(OCc3ccccc3)cc21 (centres undefined)	-4%	-7	0%	/	-14%
Cc1ccccc1C(=O)Nc1scc(-c2ccc(Br)cc2)c1C(=O)O	-1%	-1	10%	21µM*	/
COC(=O)C1CCN(C(=O)CCn2nnc(-c3cccs3)n2)CC1	/	-2	/	/	/
Cc1nn(-c2ccc(Cl)cc2)c(Cl)c1/C=N/NC(=O)c1ccc(NS(=O)(=O)c2cccs2)cc1	?	-3	46%	24µM*	/
COC(=O)Cc1sc(-c2ccccn2)nc1-c1ccccc1	25µM*	3	-16%	4.7µM*	-16%
O=C(N/N=C/c1ccc(OCCCF)cc1)c1cc(OCC(F)(F)F)ccc1OCC(F)(F)F	-17%	5	14%	1%	0.89µM*
SMILES	VDR inh	PI4K2A inh	GLS inh	PLK1 PBD block	KAT2A inh
O=C1NC(=S)SC1=Cc1ccccc1C(=O)O	/	-7	50%	-17%	/
O=C1OCCN1C(=O)[C@H]1[C@H](c2ccccc2)C(c2ccccc2)=NN1c1ccc(Br)cc1	6%	-1	-1%	-9%	?
CCc1c(C)sc(NC(=O)Cn2nc(C(F)(F)F)c3c2CCCC3)c1C#N	-11%	-11	/	21µM*	-28%
COC(=O)C1CN(CCO)CCS(=O)(=O)N1Cc1cccc(Cl)c1 (centres undefined)	/	6	/	/	/
CC(C)CN1C(=O)[C@@]2(CC(=O)N(C)C2c2ccccc2)c2cc(-n3cc(CO)nn3)ccc21 (some centres undefined)	/	-6	/	/	/
CC(C)c1ccccc1NC(=O)COC(=O)Cc1cccc(C(F)(F)F)c1	?	0	29%	27µM*	-3%
Cc1ccc2nc(Cl)c(CNCc3ccccc3)cc2c1	-21%	-1	23%	24µM*	1%
CCC(=O)OCCCN1C(=O)CCC12CCC(C)CC2 (centres undefined)	/	-1	/	/	/

Screens from PubChem.
